PubChem BioAssay (EPA / NIEHS)
Values joined by “and” are separate entries in the source; they are usually repeats but may differ in a detail not shown here. Equal values may be shown once. Some structures have more than one record in an assay (separate samples or runs), and their calls can disagree. Active and inactive are the calls of the source. How the source made its calls: active means hit-call score of the fitted dose curve at least 0.9, where 1 is the maximum; inactive means score below 0.9.

Experiments:
[1] = read-out: urokinase Plasminogen Activator (uPA), PLAU (gene 5328); experiment: BSK_BF4T_uPA: BioMAP Diversity Plus: BF4T Assay for urokinase Plasminogen Activator (uPA) Biomarker Activity (AID 2284275); settings: primary human bronchial epithelial cells with fibroblasts
In short: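 Co-culture of human bronchial epithelial cells and dermal fibroblasts; uPA quantified by ELISA 24 hours after dosing, fitted relative to DMSO. Parallel SRB total-protein staining assessed overt cytotoxicity.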

[2] = read-out: Matrix Metallopeptidase 9 (MMP9), MMP9 (gene 4318); experiment: BSK_BF4T_MMP9: BioMAP Diversity Plus: BF4T Assay for Matrix Metallopeptidase 9 (MMP9) Biomarker Activity (AID 2284276); settings: primary human bronchial epithelial cells with fibroblasts
In short: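 Co-culture of human bronchial epithelial cells and dermal fibroblasts dosed for 24 h; MMP-9 quantified by ELISA and fitted upward versus DMSO. Cytotoxicity monitored in parallel cultures by SRB total-protein staining at the biomarker time point.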

[3] = read-out: Interleukin-8 (IL8), CXCL8 (gene 3576); experiment: BSK_IMphg_IL8: BioMAP Diversity Plus: IMphg Assay for Interleukin-8 (IL8) Biomarker Activity (AID 2284277); settings: primary human endothelial cells with macrophages
In short: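 Co-culture of human venular endothelial cells and macrophages exposed to chemicals for 24 h; IL-8 quantified by ELISA and compared against the DMSO baseline, with SRB total-protein staining in parallel cultures for cytotoxicity.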

[4] = read-out: Intercellular Adhesion Molecule 1 (ICAM1), ICAM1 (gene 3383); experiment: BSK_BE3C_ICAM1: BioMAP Diversity Plus: BE3C Assay for Intercellular Adhesion Molecule 1 (ICAM1) Biomarker Activity (AID 2284278); settings: primary human bronchial epithelial cells
In short: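 Primary human bronchial epithelial cells in BE3C system, 24 h after chemical dosing; cell-surface ICAM-1 measured by ELISA relative to DMSO. Parallel SRB staining (0.1% SRB after 10% TCA fixation, read at 560 nm) assessed cytotoxicity.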

[5] = read-out: Interferon-inducible T-cell alpha chemoattractant (ITAC), CXCL11 (gene 6373); experiment: BSK_BE3C_ITAC: BioMAP Diversity Plus: BE3C Assay for Interferon-inducible T-cell alpha chemoattractant (ITAC) Biomarker Activity (AID 2284279); settings: primary human bronchial epithelial cells
In short: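 Steps: dose human bronchial epithelial cells with chemical; incubate 24 h; measure I-TAC by ELISA; fit endpoint in positive direction against DMSO control. Cytotoxicity was checked in parallel cultures by SRB staining at harvest.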

[6] = read-out: Interleukin-8 (IL8), CXCL8 (gene 3576); experiment: BSK_BE3C_IL8: BioMAP Diversity Plus: BE3C Assay for Interleukin-8 (IL8) Biomarker Activity (AID 2284280); settings: primary human bronchial epithelial cells
In short: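 IL-8 signal gain, normalised to DMSO vehicle, was scored after a 24 h chemical exposure of primary human bronchial epithelial cells, with detection by ELISA.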

[7] = read-out: Epidermal growth factor receptor (EGFR), EGFR (gene 1956); experiment: BSK_BE3C_EGFR: BioMAP Diversity Plus: BE3C Assay for Epidermal growth factor receptor (EGFR) Biomarker Activity (AID 2284281); settings: primary human bronchial epithelial cells
In short: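 Compound is added to human bronchial epithelial cells, cells incubate 24 h, then EGFR is detected by ELISA. Values reflect positive-direction fitting relative to DMSO.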

[8] = read-out: KRT18 (gene 3875); experiment: BSK_BE3C_Keratin818: BioMAP Diversity Plus: BE3C Assay for Keratin 818 Biomarker Activity (AID 2284282); settings: primary human bronchial epithelial cells
In short: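 Primary human bronchial epithelial cells treated 24 h; Keratin 8/18 quantified by ELISA, fit relative to DMSO. Cytotoxicity tracked in parallel cultures by sulforhodamine B total-protein staining.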

[9] = read-out: Matrix Metallopeptidase 9 (MMP9), MMP9 (gene 4318); experiment: BSK_BE3C_MMP9: BioMAP Diversity Plus: BE3C Assay for Matrix Metallopeptidase 9 (MMP9) Biomarker Activity (AID 2284283); settings: primary human bronchial epithelial cells
In short: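 MMP9 is measured by ELISA after a 24 h compound exposure of primary human bronchial epithelial cultures. Parallel SRB staining gives overt cytotoxicity. Values fitted in the positive direction against DMSO.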

[10] = read-out: Plasminogen activator inhibitor-1 (PAI1), SERPINE1 (gene 5054); experiment: BSK_CASM3C_PAI1: BioMAP Diversity Plus: CASM3C Assay for Plasminogen activator inhibitor-1 (PAI1) Biomarker Activity (AID 2284284); settings: primary human coronary artery smooth muscle cells;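 further: PAI-1 protein level measured by ELISA 24 h after dosing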
[11] = read-out: Vascular cell adhesion molecule 1 (VCAM1), VCAM1 (gene 7412); experiment: BSK_IMphg_VCAM1: BioMAP Diversity Plus: IMphg Assay for Vascular cell adhesion molecule 1 (VCAM1) Biomarker Activity (AID 2284286); settings: primary human endothelial cells with macrophages
In short: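 Human venular endothelial cells co-cultured with macrophages; VCAM-1 quantified by ELISA 24 h after dosing, fitted in the positive direction against DMSO. Cytotoxicity was checked in parallel cultures by SRB total-protein staining (0.1% SRB after 10% TCA fixation, 560 nm).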

[12] = read-out: Intercellular Adhesion Molecule 1 (ICAM1), ICAM1 (gene 3383); experiment: BSK_hDFCGF_ICAM1: BioMAP Diversity Plus: hDFCGF Assay for Intercellular Adhesion Molecule 1 (ICAM1) Biomarker Activity (AID 2284287); settings: primary human foreskin fibroblasts
In short: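 Primary human foreskin fibroblasts (hDFCGF system) dosed with chemical; ICAM-1 quantified by ELISA at 24 h relative to DMSO. Parallel SRB total-protein staining to assess overt cytotoxicity.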

[13] = read-out: CD40, CD40 (gene 958); experiment: BSK_IMphg_CD40: BioMAP Diversity Plus: IMphg Assay for CD40 Biomarker Activity (AID 2284288); settings: primary human endothelial cells with macrophages
In short: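 Venular endothelial cells co-cultured with macrophages (human primary), CD40 measured by ELISA 24 h after dosing. Positive-direction fit vs DMSO baseline; cytotoxicity tracked by SRB total-protein staining in parallel cultures.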

[14] = read-out: TIMP metallopeptidase inhibitor 2 (TIMP2), TIMP2 (gene 7077); experiment: BSK_hDFCGF_TIMP2: BioMAP Diversity Plus: hDFCGF Assay for TIMP metallopeptidase inhibitor 2 (TIMP2) Biomarker Activity (AID 2284289); settings: primary human foreskin fibroblasts
In short: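 Primary human foreskin fibroblasts in the hDFCGF system, dosed for 24 h; TIMP-2 level measured by ELISA, fitted in the positive direction against DMSO; cytotoxicity checked in parallel by sulforhodamine B total protein staining.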

[15] = read-out: Interleukin-1 alpha (IL1a), IL1A (gene 3552); experiment: BSK_IMphg_IL1a: BioMAP Diversity Plus: IMphg Assay for Interleukin-1 alpha (IL1a) Biomarker Activity (AID 2284290); settings: primary human endothelial cells with macrophages
In short: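 Human venular endothelial cells co-cultured with macrophages, IMphg system. IL-1α is measured by ELISA 24 h after dosing and fitted in the positive direction against DMSO. Cytotoxicity is assessed by SRB staining of parallel cultures.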

[16] = read-out: E-selectin (Homo sapiens) (UniProt P16581); experiment: BSK_IMphg_ESelectin: BioMAP Diversity Plus: IMphg Assay for Eselectin Biomarker Activity (AID 2284291); settings: primary human endothelial cells with macrophages
In short: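 Human venular endothelial cell–macrophage co-culture, E-selectin measured by ELISA 24 h after chemical dosing. Signal fitted in the positive direction against DMSO as negative control and baseline.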

[17] = BSK_IMphg_SRB: Viability Assessment in the BioMAP Diversity Plus: IMphg Assay (AID 2284292); settings: primary human endothelial cells with macrophages;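 further: measured one day after compound addition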
In short: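 Human venular endothelial cells with macrophages, 24 h after chemical dosing; total protein by 0.1% SRB staining after 10% TCA fixation, read at 560 nm. Positive-direction fitting versus DMSO baseline.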

[18] = read-out: Macrophage colony-stimulating factor (MCSF), CSF1 (gene 1435); experiment: BSK_IMphg_MCSF: BioMAP Diversity Plus: IMphg Assay for Macrophage colony-stimulating factor (MCSF) Biomarker Activity (AID 2284293); settings: primary human endothelial cells with macrophages
In short: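 Co-culture of human venular endothelial cells and macrophages, 24 hours of chemical exposure. M-CSF quantified by ELISA, with parallel SRB total-protein staining for cytotoxicity; activity fitted relative to DMSO.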

[19] = read-out: Interleukin-10 (IL10), IL10 (gene 3586); experiment: BSK_IMphg_IL10: BioMAP Diversity Plus: IMphg Assay for Interleukin-10 (IL10) Biomarker Activity (AID 2284294); settings: primary human endothelial cells with macrophages
In short: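 Human venular endothelial cells cocultured with macrophages, dosed 24 h; IL-10 measured by ELISA, activity relative to DMSO. Cytotoxicity assessed in parallel cultures by sulforhodamine B total-protein staining.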

Measured: AC50

E-selectin (Homo sapiens), sequence (P16581 whole entry, looked up): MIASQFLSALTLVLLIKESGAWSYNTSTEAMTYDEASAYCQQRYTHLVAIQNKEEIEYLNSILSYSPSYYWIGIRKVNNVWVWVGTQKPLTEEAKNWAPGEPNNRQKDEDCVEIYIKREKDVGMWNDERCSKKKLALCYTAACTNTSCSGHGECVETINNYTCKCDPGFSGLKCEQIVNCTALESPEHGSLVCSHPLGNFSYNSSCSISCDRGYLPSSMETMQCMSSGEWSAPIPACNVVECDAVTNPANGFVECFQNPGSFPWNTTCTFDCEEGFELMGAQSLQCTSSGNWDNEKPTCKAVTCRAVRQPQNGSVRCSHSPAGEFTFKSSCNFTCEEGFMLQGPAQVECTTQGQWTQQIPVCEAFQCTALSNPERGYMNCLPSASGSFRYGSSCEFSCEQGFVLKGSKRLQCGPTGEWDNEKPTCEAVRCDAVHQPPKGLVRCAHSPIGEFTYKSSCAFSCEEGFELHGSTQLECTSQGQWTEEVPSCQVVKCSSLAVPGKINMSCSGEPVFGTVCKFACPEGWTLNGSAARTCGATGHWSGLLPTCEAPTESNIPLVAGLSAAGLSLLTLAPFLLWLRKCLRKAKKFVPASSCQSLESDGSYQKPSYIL

FC(F)(F)C(F)(F)C(F)(F)C(F)(F)C(F)(F)C(F)(F)C(F)(F)C(F)(F)F
inactive: [1] | [2] | [3] | [4] | [5] | [6] | [7] | [8] | [9] | [10] | [11] | [12] | [13] | [14] | [15] | [16] | [17] | [18] | [19]

FC(F)(F)C(F)(F)C(F)(F)C(F)(F)C(F)(F)CCI
inactive: [1] | [2] | [3] | [4] | [5] | [6] | [7] | [8] | [9] | [10] | [11] | [13] | [15] | [16] | [17] | [18]

CCCCCCOC(=O)c1ccccc1O
inactive: [4] | [5] | [6] | [7] | [8] | [9] | [10]

O=C(O)C(F)(F)C(F)(F)OC(F)(F)F
inactive: [1] | [2] | [3] | [4] | [5] | [6] | [7] | [8] | [9] | [10] | [11] | [13] | [15] | [16] | [17] | [18]

O=S(=O)(OCCOC(F)(F)F)C(F)(F)F
inactive: [1] | [2] | [3] | [4] | [5] | [6] | [7] | [8] | [9] | [10] | [11] | [13] | [14] | [15] | [16] | [17] | [18]

C=C(C)C(=O)OCCC(F)(F)C(F)(F)C(F)(F)C(F)(F)C(F)(C(F)(F)F)C(F)(F)F
inactive: [1] | [2] | [3] | [4] | [5] | [6] | [7] | [8] | [9] | [10] | [11] | [13] | [14] | [15] | [16] | [17] | [18]

O=C(Cl)C(F)(F)C(F)(F)C(F)(F)C(F)(F)C(F)(F)C(F)(F)C(F)(F)C(F)(F)F
active: [1] 46 µM and 48 µM and 44.8 µM | [2] 46.1 µM and 52.4 µM and 49.7 µM | [3] 6.67 µM and 5.95 µM and 19.6 µM | [4] 50.4 µM and 58.6 µM and 57.1 µM | [5] 48.3 µM and 46.7 µM and 48.2 µM | [6] 30 µM and 43.4 µM and 38.6 µM | [7] 39 µM and 43.6 µM and 45.5 µM | [8] 47.8 µM and 43.9 µM and 46.8 µM | [9] 55.1 µM and 54.8 µM | [11] 35.9 µM and 46.8 µM and 46.3 µM | [13] 36.6 µM | [16] 40.2 µM | [17] 54.8 µM and 40 µM and 47.8 µM
inactive: [10] | [13] | [15] | [16] | [18]
